hgDAF12 agonist = activates the H. glycines DAF-12 receptor ligand-binding domain; HEK293 GAL4-hgDAF12 UAS-luciferase reporter, agonist luminescence; normalized to butyrate control; activation, % at 6.8 µM; actives 1.8% (n = 370,000); AID 687014;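 active = activation above a cutoff set at the mean of all screened compounds plus 3 SD, cut at about 10% in these data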;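 also: 0% = DMSO wells and 100% = sodium butyrate wells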
DAX1 inh-1 = DAX1 (NR0B1) inhibition, primary screen | HEK293T StAR-luciferase reporter, SF-1/DAX-1 repression relief | inhibition, % at 6.8 µM | actives 1.1% (n = 370,000) | AID 652010;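 active = inhibition above the mean over all tested compounds plus 3 SD, cut at about 3.6% in these data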;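 also: 0% = DAX-1 cells with DMSO and 100% = cells lacking DAX-1 with DMSO; higher inhibition means more luminescence from relief of DAX-1 repression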
ssDAF-12 act = S. stercoralis DAF-12 activation, primary screen. HEK293 ssDAF-12/GRIP1 lit1-tk-luc reporter, luminescence; % of 3 µM dafachronic acid response. activation, % at 6.8 µM. actives 1% (n = 370,000);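 active = activation above the mean over all tested compounds plus 3 SD, cut at about 0.9% in these data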;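 also: 0% = DMSO-only wells and 100% = 3 µM delta7-dafachronic acid wells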
DAX1 inh-2 = inhibitors of human orphan nuclear receptor DAX1 (NR0B1) | HEK293 Gal4-DAX1 luciferase reporter, luminescence | AID 504766 | inhibition, % at 6.75 µM | P51843 | actives 0.99% (n = 340,000);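 active = inhibition above the mean over all tested compounds plus 3 SD, cut at about 4.2% in these data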;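 also: 0% = DAX1-transfected cells with DMSO and 100% = empty-vector control cells with DMSO; inhibition shows as a rise in luminescence from relieved DAX1 repression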
Target sequence (P51843 207-470 limits assumed): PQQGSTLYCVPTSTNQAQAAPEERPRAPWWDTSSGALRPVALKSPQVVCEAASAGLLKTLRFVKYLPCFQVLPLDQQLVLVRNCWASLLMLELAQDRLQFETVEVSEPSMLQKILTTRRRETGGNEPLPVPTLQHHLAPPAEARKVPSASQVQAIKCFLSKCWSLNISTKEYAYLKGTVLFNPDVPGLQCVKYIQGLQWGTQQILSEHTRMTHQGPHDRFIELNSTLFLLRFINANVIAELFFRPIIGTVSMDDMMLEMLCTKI
hcDAF12 agonist = activates DAF-12 receptor from parasite H. contortus | actives 1.4% (n = 370,000) | activation, % at 6.8 µM | HEK293 hcDAF-12 lit1-tk-luc reporter, luminescence; 0% DMSO, 100% Δ7-dafachronic acid;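 active = activation above the mean of all tested compounds plus 3 SD, cut at about 5.5% in these data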;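 also: 100% = response to 3 µM Δ7-dafachronic acid high control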
Numbers without * were called inactive; / = no result given. In the library only some 4.1% were active in any assay of this set; here they are far more common.

SMILES	hgDAF12 agonist	DAX1 inh-1	ssDAF-12 act	DAX1 inh-2	hcDAF12 agonist
COc1ccc(/C=N/NC(=O)c2cccc(NC(C)=O)c2)c(OC)c1	4	-1	-1	0	0
CCOC(=O)c1cc(-c2csc(Nc3ccccc3Cl)n2)on1	0	1	1.5*	4	3
CC(=NNc1ccc2ccccc2n1)c1ccccn1	-10	-3	-2	/	-3
O=C1N(c2ccccc2)CCN1c1ccccc1	11*	2	0	4	5
CCOCCCNC(=S)N(CCCN(C)C)Cc1cc2cc3c(cc2[nH]c1=O)OCCO3	1	1	-1	4.7*	-2
O=C(NC1CCCCN(Cc2ccc(Cl)cc2)C1=O)c1ccc(COc2ccccc2)cc1 (centres undefined)	-1	-3	-2	/	-5
CC(NC(=O)C12CC3CC(CC(C3)C1)C2)C(=O)NN=Cc1ccc([N+](=O)[O-])o1 (centres undefined)	-7	-3	1.6*	-1	1
COCCNC(=S)N(C)[C@H]1C[C@H]2c3[nH]c4c(-c5ccc6c(c5)OCO6)cccc4c3CCN2C[C@H]1[C@H](C)O	3	-1	-1	/	-3
c1csc(-c2nnsc2-c2nc3ccccc3[nH]2)c1	4	0	1.4*	1	3
CCOC(=O)c1[nH]c2ccccc2c1NC(C)=O	2	0	0	1	3
N[C@H](C(=O)N[C@@H](Cc1ccccc1)C(=O)N1CCC2CCN(S(=O)(=O)c3ccccc3)CC21)c1ccccc1 (some centres undefined)	17*	3	0	/	1
Cc1cccc(CNC(=O)NC2CCCCN(Cc3cccc(Cl)c3)C2=O)c1 (centres undefined)	-2	-2	-2	/	-4
Cc1cc(C)c(C(=O)CN2C(=O)NC3(CCCCC3)C2=O)cc1C	1	1	-1	0	6.2*
O=C(NNC(=S)Nc1ccccc1)c1cccc(Br)c1	3	3	0	1	3
COc1ccc(C=C(c2nc3ccccc3s2)c2nc3ccccc3s2)cc1O	-3	-2	-2	-3	1
Cc1ccc(N2CCN(c3ccc(NCc4nc5ccccc5n4C)cc3)CC2)cc1	1	0	0	0	3
O=c1c2ccccc2[nH]c(=S)n1CCN1CCc2ccccc2C1	-2	0	-1	4.3*	-1
CC1=NN(C(=O)CCc2ccc3c(c2)OCO3)C(O)(C(F)(F)F)C1 (centres undefined)	-1	-1	9.7*	1	-1
Cc1cc2nc(-c3ccc(NC(=O)C(C)C)cc3)oc2cc1C	11*	3.7*	1.0*	1	5
COC(=O)[C@]12C[C@H](CC(=O)NCCC(C)C)C(=O)N(Cc3ccc(Cl)cc3Cl)C1=C[C@H](C(C)(C)C)O[C@@H]2C	-1	-1	-1	/	-1
c1ccc(-n2nnc(-c3cccnc3)n2)cc1	11*	1	0	3	4
CCCCn1c(SCC(=O)NCCOC)nc2ccc(N3CCOCC3)cc2c1=O	-2	0	-1	4.8*	-2
CCC(C)Sc1nc2c([nH]c3ccccc32)c(=O)n1C (centres undefined)	4	0	3.1*	1	4
COc1ccc(C2c3c(oc4ccccc4c3=O)C(=O)N2c2ccc(C)cn2)cc1OC (centres undefined)	-1	1	-1	5.0*	-1
Cc1ccc(NC2Sc3ccccc3NC2=O)cc1 (centres undefined)	15*	4	1.0*	1	5
SMILES	hgDAF12 agonist	DAX1 inh-1	ssDAF-12 act	DAX1 inh-2	hcDAF12 agonist
CC1CCCCN1C(=O)CN1CCC(c2nc3ccc(Cl)cc3[nH]2)CC1 (centres undefined)	-1	1	-2	4.5*	0
Cc1ccccc1NC(=S)c1nc2ccccc2[nH]1	8	0	1.2*	0	5.8*
Cc1ccc(C(=O)n2ccc3ccc(-c4ccc5ccn(Cc6ccccc6)c5c4)cc32)cc1	3	0	0	/	6.2*
O=C(N[C@@H](Cc1cccnc1)C(=O)N1CCC[C@H]1C(=O)NCCc1ccccc1Cl)C1CCCC1	0	0	-1	/	-1
Cc1ccc2cc(/C=N/NC(=O)c3ccc(F)cc3)c(Cl)nc2c1	-1	-1	-2	1	1
CC(=O)c1cccc(NC(=O)c2cc3ccccn3n2)c1	7	3.7*	0	0	1
COc1ccc(-n2c(SCc3cccc4ccccc34)nnc2-c2ccccc2)cc1	-1	-2	-2	/	-3
O=C(O)CCCC(=O)Nc1ccc(Oc2ncnc3cc(Cl)ccc23)nc1	-2	0	-2	5.9*	0
CCOC(=O)C(Cc1ccccc1)NC(=O)CCc1c(C)nc2ncnn2c1C (centres undefined)	1	0	-1	0	5.7*
C#CCN(C[C@H]1[C@H](OC(=O)NC2CC2)[C@H](OC(=O)NC2CC2)C[C@H]2C(=O)N(c3ccccc3)C(=O)[C@@H]12)S(=O)(=O)c1ccc(C)cc1	3	0	0	1	-1
C[C@@H]1ON(C)[C@H]2C[C@H]3c4[nH]c5c(-c6cccc(Cl)c6)cccc5c4CCN3C(=O)[C@@H]12	-1	-1	0	/	-3
Cc1c(NC(=O)C(C)OC(=O)c2cc(-c3cccc4ccccc34)nc3ccccc23)c(=O)n(-c2ccccc2)n1C (centres undefined)	11*	0	0	-1	-2
O=C(COC(=O)c1nc(Cl)ccc1Cl)Nc1ccc(Cl)cn1	0	0	1.0*	1	5.7*
Cc1ccc2nc(C)c(C(=O)N/N=C/c3cccs3)n2c1	12*	-2	-2	-2	1
CC(Oc1ccc(Cl)cc1Cl)C(=O)NNC(=O)c1ccncc1 (centres undefined)	-1	0	0	4.8*	-1
Clc1ccc(-c2csc(Nc3cccnc3)n2)cc1	3	0	-1	2	1
CCc1ccc(/C=N/NC(=O)c2ccccn2)cc1	11*	2	0	0	6
Clc1ccc2nc(CNc3nc(N4CCOCC4)nc4c3ncn4-c3ccsc3)[nH]c2c1	-10	/	-3	/	-6
Cc1cccc(-c2nc3ccccc3c(=O)n2N)c1	-1	0	-1	1	1
Cc1ccc2nc(-c3ccc(-c4ccccn4)s3)cn2c1	12*	1	0	4	4
Cc1nc(-c2ccc(O)c(O)c2)cs1	1	0	-1	1	0
CC(C)[C@H]1/C(=C/C2CC2)N2C(=O)C[C@@H](c3ccccc3)N=C2N1Cc1ccc2c(c1)OCO2	0	-1	-2	/	-1
S=C(SCc1cc(Cl)cc2c1OCOC2)N1CCSCC1	4	0	0	/	3
Cc1c(C(C)c2ccccc2O)c2ccccc2n1C (centres undefined)	4	-1	-1	/	3
CC(=O)c1sc(NC(=O)c2ccc(C)c(C)c2)nc1C	13*	2	-1	6.2*	2
CCC(=O)Oc1ccc(-c2nc(-c3cccnc3)no2)cc1	11*	1	-1	2	2
NC(=O)c1ccccc1NC(=O)CN1CCN(Cc2ccccc2)CC1	1	0	-1	0	1
